USP28 block: inhibitors of human USP28 deubiquitinase; inhibition, % at 25 µM; purified USP28, Ub-rhodamine cleavage fluorescence, 30 min; 47,000 tested, 3% active; AID 1645857, 2021; Ubiquitin carboxyl-terminal hydrolase 28 (Homo sapiens), Q96RU2
USP17 block: inhibitors of human USP17 deubiquitinase | purified USP17, Ub-rhodamine cleavage fluorescence, 3 h | AID 1645855, 2021 | inhibition, % at 50 µM | 47,000 tested, 6.5% active | Ubiquitin carboxyl-terminal hydrolase 17-like protein 5 (Homo sapiens), A8MUK1
Target sequence (A8MUK1 whole entry, looked up): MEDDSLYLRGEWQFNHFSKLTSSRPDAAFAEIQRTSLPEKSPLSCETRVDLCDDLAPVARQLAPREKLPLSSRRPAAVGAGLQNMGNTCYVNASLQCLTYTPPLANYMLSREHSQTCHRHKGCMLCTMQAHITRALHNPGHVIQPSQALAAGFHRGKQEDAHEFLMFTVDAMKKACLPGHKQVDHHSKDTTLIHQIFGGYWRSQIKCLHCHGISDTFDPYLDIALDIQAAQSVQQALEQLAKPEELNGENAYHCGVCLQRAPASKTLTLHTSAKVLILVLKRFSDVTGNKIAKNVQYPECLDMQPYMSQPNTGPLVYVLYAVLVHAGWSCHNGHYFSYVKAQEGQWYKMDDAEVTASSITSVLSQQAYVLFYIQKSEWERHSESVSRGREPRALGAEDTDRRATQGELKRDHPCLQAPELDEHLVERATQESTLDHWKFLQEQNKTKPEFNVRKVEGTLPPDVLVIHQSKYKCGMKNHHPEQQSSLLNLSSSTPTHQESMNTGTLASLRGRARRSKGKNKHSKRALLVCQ
OTUD3 block: inhibitors of human OTUD3 deubiquitinase. OTU domain-containing protein 3 (Homo sapiens), Q5T2D3. purified OTUD3, Ub-rhodamine fluorescence, 2 h. inhibition, % at 25 µM. 47,000 tested, 0.7% active. AID 1645858, 2021
USP30 inh: inhibitors of human USP30 deubiquitinase; Ubiquitin carboxyl-terminal hydrolase 30 (Homo sapiens), Q70CQ3; purified USP30, Ub-rhodamine cleavage fluorescence; inhibition, % at 25 µM; 47,000 tested, 5.3% active; AID 1645860, 2021
* marks the source's active call; other numbers are inactive results; . = no result shown. Shown are actives, neighbours in structure and some others; about 11% of the full set was active somewhere. No stated cut-off is given here; in the data, active means inhibition above about 30%; inactive means the rest.

SMILES	USP28 block	USP17 block	OTUD3 block	USP30 inh
Cc1nnc(-c2coc(S(=O)(=O)N3CCN(c4ccccc4C)CC3)c2)o1	2	4	3	-3
COc1ccc(NS(=O)(=O)c2cccc(NC(=O)CCOc3ccccc3OC)c2)cc1	.	-3	3	.
O=c1[nH]c2ccccc2c(=O)n1CCc1nc(-c2ccc(F)cc2)no1	-7	36*	-5	0
CCn1c(=O)n(Cc2ccccc2C(F)(F)F)c2cncnc21	2	0	10	7
COc1nc(OC)nc(N2CCC(NC(=O)C(Cc3ccc(C)cc3)NC(C)=O)CC2)n1 (centres undefined)	7	20	3	34*
Cc1cc(NC(=O)CSc2nccn2-c2ccc(F)cc2)no1	5	1	11	13
O=C1C/C(=C\c2cccc([N+](=O)[O-])c2)Cc2ccccc21	30	8	5	38*
Cc1ccc(-n2c(=O)c3ccccc3n(Cc3c(F)cccc3Cl)c2=O)cc1	6	62*	3	0
Cc1cccc(NC(=O)N2CCC3(CC2)N=C(c2ccccc2)C(=O)N3)c1	-6	0	-3	0
COc1cc(OC)cc(-n2c(=O)c3sccc3n(CC(=O)Nc3ccc(C)cc3)c2=O)c1	8	62*	5	20
Cc1ccc(OCC(=O)N(C)C2(C)CCS(=O)(=O)C2)c(C)c1 (centres undefined)	5	2	5	9
NC(=O)c1cc(NC(=O)c2ccc3ccccc3c2)cc(C(N)=O)c1	57*	66*	7	66*
CN1CC(NC(=O)/C=C/c2ccc3c(c2)OCO3)CC1=O (centres undefined)	0	-6	1	-2
O=c1oc2c3c(c(Cl)cc2c2c1CCCC2)OCN(Cc1ccccc1)C3	-24	44*	1	-120
O=C(NC1CCCCC1)c1cc(-c2cccnc2)n(-c2ccccc2)n1	-2	-4	-12	0
Cc1c(C(=O)NCc2ccccc2F)oc2ccc3c(c12)C(=O)CC1(CCCC1)O3	4	16	8	26
COc1ccccc1CNC(=O)c1cncc(NS(=O)(=O)c2ccc(F)cc2)c1	0	1	3	-6
CCc1nnc(-c2ccc3ccn(CC(=O)N4CCN(c5ccccn5)CC4)c3c2)o1	31*	76*	83*	39*
Cc1nc2cc(NC(=O)c3ccc(N4CCCC4)nn3)ccc2s1	-6	.	1	-1
O=C(Nc1nccn(-c2ccc3c(c2)CCC3)c1=O)c1ccccn1	16	-25	-1	16
CC1CCc2sc(NC(=O)c3ccccc3Oc3ccccc3)c(C(N)=O)c2C1 (centres undefined)	6	83*	11	21
O=c1c2c(ccn1Cc1cc(F)ccc1F)ccn2Cc1cccnc1	68*	-7	0	8
Cc1ccccc1CNC(=O)c1cc2occc2c(Nc2ccc(F)cc2)n1	20	23	8	3
O=C(Nc1ccc2c(c1)OCO2)c1cc(-c2ccco2)on1	30*	44*	17	-18
O=C(Nc1cccc(F)c1)Nc1cccc(-c2nnc(-c3ccccc3)o2)c1	72*	89*	22	91*
SMILES	USP28 block	USP17 block	OTUD3 block	USP30 inh
O=C(CSc1ccccc1)Nc1cccc2nsnc12	28	32*	11	24
CCN1C(=O)[C@H]2CN(C(C)=O)C[C@H]2C12CCN(C(=O)NCc1ccccc1)CC2	-5	-2	1	0
COc1ccc(C)cc1S(=O)(=O)NNc1nc(C)cc(C)n1	8	34*	0	7
COc1ccc(CNC(=O)CCC(=O)N2CCOc3ccc(C)cc32)cc1OC	7	5	13	20
NC(=O)c1c(NC(=O)C2CCCN(C(=O)c3cc(F)cc(F)c3)C2)sc2c1CCCC2 (centres undefined)	.	-17	-2	.
O=C(Cn1c(=O)c2cccn2c2cccnc21)NCCC1=CCCCC1	-16	3	9	-131

Assay outcomes (PubChem BioAssay)
